The record followed here is PubChem BioAssay.

The nature of test [1]: resazurin metabolic signal in HepG2 cells – cell-based, resazurin fluorescence, 24 h, PK04 Diversity Set, profiling panel (AID 1172). Further: test concentration not given here. The settings on record: HepG2 viability, higher = more signal. (The colour change of resazurin is a common sign of viable cells or microbes.)
A short description of test [2]: budding yeast growth changes without added modifier – OD600, strain BY4716, 24 h, basal condition, primary screen (AID 1173). The settings on record: S. cerevisiae BY4716 growth, OD600, 24 h; higher = more signal, called active from +8 up or from −8 down.
The nature of test [3]: viability profiling in MM1S myeloma cells – cell-based, resazurin fluorescence, basal, 24 h, PK04 Diversity Set, profiling panel (AID 1174).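 Further: MM1S multiple myeloma cell line; test concentration not given here.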 The settings on record: higher = more signal, called active from +8 up or from −8 down.
Test [4] concerns the target Dihydroorotate dehydrogenase (quinone), mitochondrial (Plasmodium falciparum (isolate 3D7)) (UniProt Q08210). Description: inhibition of P. falciparum DHODH – biochemical, C-terminal His tag, absorbance 600 nm, primary screen (AID 1175).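 Further: recombinant parasite enzyme with a five histidine tag at its C terminus; test concentration not given here.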 The settings on record: PfDHODH enzyme, DCIP absorbance 600 nm; higher = more signal, called active from +8 up or from −8 down.
Test [5] can be described thus: inhibition of PAO1 biofilm formation – strain PAO1, LB-PBS medium, absorbance 600 nm, primary screen (AID 1176). Further: test concentration not given here. The settings on record: P. aeruginosa PAO1 growth/biofilm, A600, 12 h; higher = more signal.
Test [6] can be described thus: growth modulation of vineyard yeast isolate – strain RM11-1a, OD600, basal, 24 h, primary screen (AID 1177).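 Further: cultures grown under basal conditions with no added stressor; test concentration not given here.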 The conditions noted are these: S. cerevisiae RM11-1a growth, OD600, 24 h; higher = more signal, called active from +8 up or from −8 down.
Test [7] is described as follows: growth of efflux-deficient E. coli DRC39 – strain DRC39, OD650, 24 h, E. coli filamentation inducers, primary screen (AID 1178).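 Further: growth measured as culture turbidity by optical density at 650 nm; test concentration not given here.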 The settings on record: E. coli DRC39 acrAB, higher = more signal, called active from +8 up or from −8 down.
Test [8] can be described thus: growth of efflux-deficient E. coli DRC39 – strain DRC39, OD650, 48 h, E. coli filamentation inducers, primary screen (AID 1179).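 Further: screen aims at cell division blockers that make cells filament.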 The settings on record: E. coli DRC39 delta-acrAB growth, higher = more signal, called active from +8 up or from −8 down.
Test [9] is described as follows: viability profiling in RPMI8226 myeloma cells – cell-based, resazurin fluorescence, basal, 24 h, PK04 Diversity Set, profiling panel (AID 1180).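 Further: RPMI8826 multiple myeloma cell line at 5000 cells per well; test concentration not given here.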 The settings on record: higher = more signal.
In test [10] the target is E3 ubiquitin-protein ligase XIAP (Homo sapiens) (UniProt P98170). Description: small molecules binding XIAP protein – biophysical, small-molecule microarray, fluorescence 635 nm, primary screen (AID 1181).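 Further: score merges 667 nm emission and signal to noise over triplicate slides.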 The settings on record: higher = more signal.
E3 ubiquitin-protein ligase XIAP (Homo sapiens), sequence (P98170 whole entry, looked up): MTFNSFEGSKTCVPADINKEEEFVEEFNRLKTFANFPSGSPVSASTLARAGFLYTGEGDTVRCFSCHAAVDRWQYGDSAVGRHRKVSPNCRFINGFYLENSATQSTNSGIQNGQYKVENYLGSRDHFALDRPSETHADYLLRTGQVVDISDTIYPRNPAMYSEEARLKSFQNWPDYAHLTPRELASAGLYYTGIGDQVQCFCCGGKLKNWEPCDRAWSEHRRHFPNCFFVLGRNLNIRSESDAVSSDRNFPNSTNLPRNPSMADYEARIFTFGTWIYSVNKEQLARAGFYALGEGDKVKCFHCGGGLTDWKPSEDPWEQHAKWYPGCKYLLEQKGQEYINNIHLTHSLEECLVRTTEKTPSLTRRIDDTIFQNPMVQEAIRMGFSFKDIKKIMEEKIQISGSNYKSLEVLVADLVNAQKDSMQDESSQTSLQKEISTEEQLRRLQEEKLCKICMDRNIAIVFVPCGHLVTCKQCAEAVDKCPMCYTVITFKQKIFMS

Active and inactive are the calls of the source. Unless noted, how the calls were made is not given here.

Dihydroorotate dehydrogenase (quinone), mitochondrial (Plasmodium falciparum (isolate 3D7)), sequence (Q08210 whole entry, looked up): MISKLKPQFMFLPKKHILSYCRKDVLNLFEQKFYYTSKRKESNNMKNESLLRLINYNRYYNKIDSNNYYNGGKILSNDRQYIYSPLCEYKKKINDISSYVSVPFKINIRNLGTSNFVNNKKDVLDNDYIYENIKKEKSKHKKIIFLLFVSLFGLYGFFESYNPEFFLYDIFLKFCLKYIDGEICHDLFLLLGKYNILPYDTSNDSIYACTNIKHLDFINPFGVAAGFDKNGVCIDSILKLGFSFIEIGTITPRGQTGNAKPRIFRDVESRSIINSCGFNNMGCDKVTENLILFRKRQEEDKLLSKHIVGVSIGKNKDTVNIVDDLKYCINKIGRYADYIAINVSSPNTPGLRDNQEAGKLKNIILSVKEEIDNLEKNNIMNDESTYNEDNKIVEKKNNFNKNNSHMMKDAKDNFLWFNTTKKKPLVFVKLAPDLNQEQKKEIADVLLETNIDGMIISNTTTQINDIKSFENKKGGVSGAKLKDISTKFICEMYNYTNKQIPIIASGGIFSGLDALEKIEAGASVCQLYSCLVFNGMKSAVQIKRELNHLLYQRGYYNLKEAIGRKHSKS

Turning to `COc1ccc([Si](C)(C)[C@@H]2[C@@H](CCO)O[C@]3(C(=O)N(Cc4ccccc4)c4ccc(N5C(=O)c6ccccc6Oc6ccccc65)cc43)[C@H]2C)cc1`, the z-score in [1] is 1.09; in test [2] it was 1.84 (inactive); in test [3], -1.3 (inactive); in [5], 0.225 (inactive); in test [6], 3.88 (inactive); in test [7], 0.727 (inactive). The z-score in [8] is 0.435 (inactive); in [9], -1.81. The results for the composite z-score in [4] and in [10] were -0.641 (inactive) and -0.157, respectively.
For the compound `C=C(CCCC)/C(=C/C[C@H](OC(C)=O)c1cccc(OCCO)c1)c1cc(C(=O)OC)ccc1OC`, the z-score in test [1] was 2.33; in test [2] it was -0.456 (inactive); in test [3] it was 1.44 (inactive); in test [5] it was 0.473 (inactive); in test [6], -0.515 (inactive); in test [7], 1.85 (inactive). In addition, the z-score was 1.34 (inactive) in test [8] and 1.43 in test [9]. In addition, the composite z-score was -0.989 (inactive) in test [4] and -0.0297 in test [10].
For the compound `O=C1C2C=CC(C(O)c3cccs3)N(Nc3ccccc3)C2C(=O)N1c1ccccc1` (stereo not given), the z-score in [1] was -1.51; in [2], -3.05 (inactive); in test [3], -0.334 (inactive); in [5], 1.06 (inactive); in [6], -0.272 (inactive); in test [7] it was 0.0187 (inactive). The z-score is -0.952 (inactive) in [8] and -0.717 in [9]. In addition, the composite z-score was -0.116 (inactive) in test [4] and 0.0537 in test [10].
Regarding `COC(=O)[C@@]1(Cc2ccccc2CN=[N+]=[N-])COC(c2ccc(OCCCO)cc2)=N1`, the z-score in test [1] is -0.639; in test [2] it was -5.02 (inactive); in test [3] it was -1.75 (inactive); in test [5], 1.07 (inactive); in test [6], 0.593 (inactive); in test [7] it was 0.544 (inactive). Further, the results for the z-score in test [8] and in [9] were -0.74 (inactive) and -0.39, respectively. Also, the composite z-score is 0.37 (inactive) in test [4] and -0.0582 in test [10].
Turning to `CC1CC/C=C\[C@H]2OC34C=CCN(c5ccc(Cl)cc5)C(=O)[C@H]3N(CCCO)C(=O)[C@]4(C)C2C(=O)O1` (stereo not given in full), the z-score was -1.08 in test [1]; 1.44 (inactive) in test [2]; -0.198 (inactive) in [3]; -0.897 (inactive) in [5]; 0.941 (inactive) in test [6]; -0.699 (inactive) in test [7]. The z-score in test [8] is -0.801 (inactive); in [9], -0.208. Further, the values for the composite z-score in test [4] and in test [10] were 1.44 (inactive) and -0.151, respectively.
In the case of `COc1cc2c(cc1O)C(C1CC1)N(Cc1ccc([N+](=O)[O-])o1)CC2` (stereo not given), the z-score is -0.145 in [1]; -1.49 (inactive) in test [2]; -0.0144 (inactive) in test [3]; 0.0898 (inactive) in [5]; -0.346 (inactive) in test [6]; -0.698 (inactive) in test [7]. For the same compound, the results for the z-score in test [8] and in test [9] were -0.821 (inactive) and 0.211, respectively. Also, the composite z-score in [4] is -4.24 (inactive); in [10], 0.234.
`COc1ccc([Si](C)(C)[C@@H]2[C@@H](CC(=O)N(CCO)Cc3ccccc3)O[C@]3(C(=O)N(Cc4ccc(N5CCC5=O)cc4)c4ccccc43)[C@H]2C)cc1`: the z-score was 0.278 in test [1]; 0.144 (inactive) in test [2]; -0.604 (inactive) in test [3]; 1.2 (inactive) in [5]; 0.67 (inactive) in test [6]; 0.505 (inactive) in test [7]. Further, the values for the z-score in test [8] and in test [9] were 0.358 (inactive) and -1.66, respectively. Also, the composite z-score was -1.44 (inactive) in [4] and -0.0151 in test [10].
Turning to `CN1C(=O)[C@]2(CCS(=O)(=O)c3ccccc3)N=C(c3ccc(OCCCO)cc3)O[C@@H]2c2ccccc21`, the z-score is -0.0688 in test [1]; 0.902 (inactive) in test [2]; -0.101 (inactive) in test [3]; -0.0279 (inactive) in [5]; 2.34 (inactive) in [6]; 0.124 (inactive) in [7]. In addition, the z-score in test [8] was -0.687 (inactive); in test [9], -1.02. Besides, the composite z-score in [4] is 0.349 (inactive); in [10], 0.0506.
As for `Cc1ccc(S[C@]2(C(=O)NC3CC3)CC(=O)N(Cc3cc(C(F)(F)F)cc(C(F)(F)F)c3)[C@@H]2c2ccc(CO)cc2I)cc1`, the z-score in [1] was 0.411; in test [2], -5.11 (inactive); in test [3] it was -2.78 (inactive); in test [5] it was 0.944 (inactive); in test [6], -1.6 (inactive); in test [7] it was 0.0621 (inactive). Further, the values for the z-score in test [8] and in [9] were 0.108 (inactive) and -2.23, respectively. Also, the values for the composite z-score in test [4] and in test [10] were -3.55 (inactive) and 0.723, respectively.
`CCCCN1CC=CC23O[C@@H]4C=CCOC(=O)[C@@H]4[C@H]2C(=O)N(CCO)[C@@H]3C1=O` (stereo not given in full): the z-score is -0.394 in test [1]; 1.31 (inactive) in test [2]; -0.202 (inactive) in [3]; -0.208 (inactive) in [5]; -0.322 (inactive) in test [6]; 0.233 (inactive) in [7]. Further, the z-score in test [8] is 0.109 (inactive); in test [9] it was -0.236. Also, the composite z-score was -0.161 (inactive) in [4] and -0.239 in test [10].
Consider `C[C@H]1NC(=O)C([C@@H](C)OCc2ccccc2)NC(=O)[C@@]23C(=O)N[C@@H](Cc4ccccc4)C2[C@H](C)[C@@]2(C)O[C@H]2C3/C=C/C/C=C\CNC1=O` (stereo not given in full), for which the z-score is -0.588 in test [1]; 0.481 (inactive) in test [2]; 0.178 (inactive) in test [3]; 0.13 (inactive) in test [5]; 0.787 (inactive) in [6]; 0.979 (inactive) in test [7]. In addition, the z-score in [8] was 0.545 (inactive); in test [9], 0.472. Besides, the composite z-score was 0.369 (inactive) in test [4] and -0.381 in test [10].
Turning to `COCCOC(=O)N1C(=O)[C@@]2(c3cc(C#CC4=CCCCC4)ccc31)[C@H](c1ccc(OCCO)cc1)N1[C@H](c3ccccc3)[C@H](c3ccccc3)OC(=O)[C@H]1[C@@H]2C(=O)N1CCCCCCC1`, the z-score was -0.748 in test [1]; -0.747 (inactive) in [2]; -0.168 (inactive) in [3]; 3.23 (inactive) in test [5]; -0.766 (inactive) in test [6]; -0.363 (inactive) in [7]. For the same compound, the z-score in test [8] is 0.817 (inactive); in [9], -0.435. Moreover, the composite z-score in test [4] is -0.859 (inactive); in test [10], 0.248.
`C=CC[C@]1(C(=O)NCc2ccccc2)COC(c2ccc(OCCCO)cc2)=N1`: the z-score is -0.137 in test [1]; -1.92 (inactive) in test [2]; -1.4 (inactive) in [3]; -0.0025 (inactive) in test [5]; 0.02 (inactive) in test [6]; 0.729 (inactive) in test [7]. For the same compound, the figures for the z-score in test [8] and in [9] were -0.145 (inactive) and -0.874, respectively. The composite z-score was -0.267 (inactive) in test [4] and 0.001 in [10].
